High-throughput results as filed in PubChem BioAssay.
RAD52 anneal inh: RAD52 DNA annealing inhibitors, primary screen, biochemical, FRET, single point, set 2 | recombinant RAD52 DNA annealing, FRET fluorescence | inhibition, % at 18.7 µM | 360,000 tested, 0.46% active;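 active = every replicate showing at least 50% inhibition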
FID counter: compounds displacing fluorescent DNA intercalator, primary screen, artefact control for HCV NS3 helicase inhibitor project, biochemical, FID fluorescence. DNA fluorescent intercalator displacement. inhibition, % at 7.9 µM. 290,000 tested, 0.17% active. AID 1845, 2009; in the data active = inhibition above about 37%;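 also: higher means more ethidium bromide displaced from hairpin DNA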
RAD54 branch: inhibitors of human RAD54 branch migration, primary screen, biochemical, fluorescence, single point. DNA repair and recombination protein RAD54-like (Homo sapiens), Q92698. AID 602329, 2012. 360,000 tested, 0.14% active. inhibition, % at 10.4 µM. RAD54 Holliday junction branch migration, FAM/BHQ fluorescence;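 active = mean normalized replicate activity at least 40 and at least half of replicates scoring 40 or more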;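 also: inhibitors cause a drop in the FAM fluorescence signal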
N-glyco inh: increase of ERlucT glycosylation luciferase signal, primary screen, N-linked glycosylation inhibitor project, D54 ERlucT cells, luminescence, set 2; D54 ERlucT glycosylation luciferase reporter, 24 h; percent of 100 nM tunicamycin response; reporter increase, % at 12.5 µM; 360,000 tested, 0.23% active; AID 588692, 2011;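 active = mean luciferase reporter signal, scaled so untreated is 0 and the glycosylation-blocking control 100, at or above a set limit in every replicate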;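 also: luciferase carries N-glycosylation sites so blocking glycosylation raises the light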
CendR NRP1 mod: modulators of CendR peptide binding to NRP-1, primary screen, biochemical, fluorescence polarization, uHTS | FAM-RPARPAR peptide binding to NRP-1 | inhibition, % at 25 µM | 360,000 tested, 0.85% active | AID 602438, 2012;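 active = inhibition or corrected inhibition above about 18%, plus a signal ratio from 0.5 to 1.5, limit read from the data, passing the limit was not always enough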
Target sequence (O14786 whole entry, looked up): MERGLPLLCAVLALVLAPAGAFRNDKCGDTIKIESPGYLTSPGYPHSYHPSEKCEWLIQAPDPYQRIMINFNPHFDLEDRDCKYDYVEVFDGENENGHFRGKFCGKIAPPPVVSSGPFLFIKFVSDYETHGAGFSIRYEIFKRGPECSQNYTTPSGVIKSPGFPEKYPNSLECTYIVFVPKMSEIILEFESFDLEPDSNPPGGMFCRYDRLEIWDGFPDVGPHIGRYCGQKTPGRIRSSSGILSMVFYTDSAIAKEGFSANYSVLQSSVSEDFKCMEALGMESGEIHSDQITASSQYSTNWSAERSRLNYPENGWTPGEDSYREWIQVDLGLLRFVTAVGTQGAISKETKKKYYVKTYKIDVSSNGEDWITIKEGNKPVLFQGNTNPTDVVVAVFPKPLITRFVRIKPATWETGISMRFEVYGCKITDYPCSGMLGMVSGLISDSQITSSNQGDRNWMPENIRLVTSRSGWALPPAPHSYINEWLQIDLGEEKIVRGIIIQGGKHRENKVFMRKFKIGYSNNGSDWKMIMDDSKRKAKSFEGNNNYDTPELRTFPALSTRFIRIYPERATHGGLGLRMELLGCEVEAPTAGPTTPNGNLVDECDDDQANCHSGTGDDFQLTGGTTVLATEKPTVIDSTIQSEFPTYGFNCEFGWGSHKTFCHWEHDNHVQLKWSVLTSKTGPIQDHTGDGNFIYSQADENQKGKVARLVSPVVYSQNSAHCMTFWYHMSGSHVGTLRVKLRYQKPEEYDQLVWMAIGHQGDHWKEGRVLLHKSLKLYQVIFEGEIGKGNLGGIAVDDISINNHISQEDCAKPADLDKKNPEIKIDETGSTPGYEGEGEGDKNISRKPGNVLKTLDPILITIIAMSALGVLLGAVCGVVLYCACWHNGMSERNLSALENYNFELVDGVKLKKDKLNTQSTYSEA
miR-122 sensor: miR-122 Renilla sensor signal increase in Huh7, primary screen, miR-122 inhibitor project, cell-based, single point, plate reader. activation (reporter increase), % at 12.5 µM. 340,000 tested, 0.3% active. Huh7 miR-122 Renilla luciferase sensor, 48 h; neutral wells = 0, positive control = 100. AID 602342, 2012;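 active = mean replicate activation score at least 90 and every replicate individually at or above 90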;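 also: higher luciferase means less miR-122 activity so hits act as miR-122 inhibitors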
Large screens that a line does not name were inactive. In the library only some 1.5% were active in any assay of this set; here they are far more common.

Cc1ccc(C(=O)CSc2nn3c(=O)c(C(C)(C)C)nnc3s2)cc1	N-glyco inh inconclusive (no result: RAD52 anneal inh)
CCN(CC)c1nc(C#N)cc(-c2ccc(OC)cc2)n1	CendR NRP1 mod 24.1 (no result: RAD52 anneal inh)
C[C@@H]1CN([C@H](C)CO)S(=O)(=O)c2ccc(C3=CCCCC3)cc2O[C@@H]1CN(C)C(=O)c1ccncc1	none (no result: FID counter, N-glyco inh, CendR NRP1 mod)
CC(=O)Nc1ccc(C2=NN(C)C(=NCc3ccccc3)SC2)cc1	CendR NRP1 mod 30 (no result: RAD54 branch, miR-122 sensor)
O=C(C[n+]1ccccc1)Nc1ccc(Oc2ccccc2)cc1	FID counter 37 (no result: RAD54 branch, miR-122 sensor)
Cc1ccc(-c2nnc(Nc3ccc4c(c3)OCO4)c3ccccc23)cc1S(=O)(=O)NC(C)C	CendR NRP1 mod 28.0 (no result: RAD52 anneal inh, RAD54 branch, miR-122 sensor)
CO[C@H]1CN(C)C(=O)c2cc(NC(=O)c3cnccn3)ccc2OC[C@H](C)N(CC2CC2)C[C@@H]1C	none (no result: FID counter, RAD54 branch, N-glyco inh, CendR NRP1 mod, miR-122 sensor)
O=C(Nc1ccc(Cl)c(C(F)(F)F)c1)[C@@H]1CC=C[C@@H]2CCN(C3CC3)C(=O)[C@@H]21	CendR NRP1 mod 24 (no result: FID counter)
O=C(N/N=C\c1ccc(CNS(=O)(=O)c2ccccc2)o1)C(=O)Nc1ccc(F)cc1	none
CCOC(=O)c1csc(COc2ccc(OC)cc2)n1	CendR NRP1 mod 30.4 (no result: RAD54 branch, miR-122 sensor)
COc1cc(NCCCC(C)N)c2ncccc2c1 (configuration not stated)	RAD54 branch 69, CendR NRP1 mod 44 (no result: RAD52 anneal inh)
Cc1cc(C)nc(SCc2cn3c(C)cccc3n2)n1	none
C[C@@H]1CN([C@@H](C)CO)C(=O)c2cccc(NS(=O)(=O)c3ccc(F)cc3)c2O[C@H]1CN(C)Cc1ccc(C(=O)Nc2ccccc2N)cc1	none (no result: FID counter, RAD54 branch, N-glyco inh, CendR NRP1 mod, miR-122 sensor)
C=CC(C)n1c(Br)nc2c1c(=O)[nH]c(=O)n2C (configuration not stated)	miR-122 sensor 154.3 (no result: RAD52 anneal inh, RAD54 branch)
Cc1cc2cc(CNC(=O)c3ccc(S(=O)(=O)N4CCOCC4)cc3)ccc2n1C	CendR NRP1 mod 27.5
COc1cc(CC(=O)O)ccc1OCc1ccccc1	CendR NRP1 mod 26
c1ccc(C2=NNC(=NCc3ccc4c(c3)OCO4)SC2)cc1	none (no result: RAD52 anneal inh)
COc1ccc(NC(=O)/C=C/c2ccco2)cn1	none
CC(=O)c1ccc(N2CCN(C(=O)/C=C/c3ccc(S(=O)(=O)N4CCOCC4)cc3)CC2)cc1	CendR NRP1 mod 26 (no result: RAD54 branch, miR-122 sensor)
CCOc1ccc(CCNC(=O)c2ccc(F)c(S(=O)(=O)N3CCOCC3)c2)cc1OCC	CendR NRP1 mod 23
CC(=O)N[C@@H]1CC[C@H](CCNC(=O)C2CCCCC2)O[C@H]1CO	none (no result: FID counter, RAD54 branch, N-glyco inh, CendR NRP1 mod, miR-122 sensor)
O=C(Nc1ccccc1F)N[C@H]1CC[C@@H](CCNS(=O)(=O)c2ccc(Cl)cc2)O[C@@H]1CO	none (no result: FID counter, N-glyco inh, CendR NRP1 mod)
COc1ccc2c3c(n(C)c2c1)[C@H](CO)N(C(C)=O)CC31CCN(C(=O)c2ccccc2)CC1	none (no result: FID counter, RAD54 branch, N-glyco inh, CendR NRP1 mod, miR-122 sensor)
C[C@H](CO)N1C[C@H](C)[C@@H](CN(C)Cc2ccc(-c3ccccc3)cc2)Oc2ccc(NC(=O)NC3CCCCC3)cc2C1=O	RAD52 anneal inh 89 (no result: FID counter, N-glyco inh, CendR NRP1 mod)
CCCOC(=O)C1=C(C)N(C)C(=O)NC1c1cc2c(cc1Br)OCO2 (configuration not stated)	none (no result: miR-122 sensor)
COc1ccc(S(=O)(=O)N(C)C[C@@H]2OCCCC[C@@H](C)Oc3ccc(NC(=O)C4CCCCC4)cc3C(=O)N([C@H](C)CO)C[C@H]2C)cc1	none (no result: FID counter, N-glyco inh, CendR NRP1 mod)
CCC(=O)Nc1ccc2c(c1)OC[C@H](C)N(C(=O)c1ccc(F)cc1)C[C@@H](C)[C@@H](OC)CN(C)C2=O	none (no result: FID counter, N-glyco inh, CendR NRP1 mod, miR-122 sensor)
C[C@H]1CCCCO[C@@H](CN(C)C(=O)CCCN(C)C)[C@@H](C)CN([C@@H](C)CO)C(=O)c2cc(NS(=O)(=O)c3ccc(Cl)cc3)ccc2O1	RAD52 anneal inh 54 (no result: FID counter, N-glyco inh, CendR NRP1 mod)
CC(=O)N1CCOc2ccc(S(=O)(=O)NCCc3cccc(C)c3)cc21	miR-122 sensor 116.5
CN(C)CC(=O)N[C@@H]1CC[C@H](CCNC(=O)C2CC2)O[C@H]1CO	none (no result: FID counter, RAD54 branch, N-glyco inh, CendR NRP1 mod, miR-122 sensor)
O=C(/C=C/c1ccc(S(=O)(=O)N2CCOCC2)cc1)N1CCCCC1	none (no result: FID counter, miR-122 sensor)
C[C@H](CO)N1C[C@H](C)[C@H](CN(C)C(=O)Nc2ccc(F)cc2)Oc2c(NS(=O)(=O)c3ccccc3)cccc2C1=O	none (no result: FID counter, N-glyco inh, CendR NRP1 mod)
CCOc1cc(N2CCOCC2)c(OCC)cc1NC(=O)c1ccccc1	none
C[C@@H]1CN([C@@H](C)CO)C(=O)Cc2cc(NC(=O)Nc3cccc4ccccc34)ccc2O[C@H]1CN(C)C(=O)NC1CCCCC1	none (no result: FID counter, N-glyco inh, CendR NRP1 mod)
NC(=O)CC(NC(=O)Cc1ccc(Br)cc1)c1ccc(NC2CCC2)c([N+](=O)[O-])c1 (configuration not stated)	N-glyco inh 39 (no result: FID counter)
O=C(C[C@@H]1CC[C@@H](NC(=O)c2ccncc2)[C@@H](CO)O1)Nc1ccc(-c2ccccc2)cc1	none (no result: FID counter, RAD54 branch, N-glyco inh, CendR NRP1 mod, miR-122 sensor)
